Source: PubChem BioAssay (National Center for Advancing Translational Sciences (NCATS))
Hits are enriched below; roughly 19% of the tested compounds scored in any of these assays.
DT40 TDP1 CPT – growth inhibition of DT40 Tdp1-/-;hTDP1 cells with camptothecin (screen for TDP1 inhibitors); Potency, µM (highest dose often 46.2 µM), usual class: inhibitors; hit rate 12% among 420,000; AID 686979; chicken DT40 Tdp1-/-;hTDP1 cells + 20 nM CPT, ATP luminescence, 48 h; further: nearly all actives have a fitted effect of over 55% in size
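Chicken DT40 Tdp1-/- cells stably complemented with human TDP1 were seeded at 400 cells/well in medium containing 20 nM camptothecin, exposed to pin-transferred compounds, and grown at 37 °C for at least 48 hr. Viability was read as ATP luminescence.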
KB-3-1 tox – KB-3-1 parental cell cytotoxicity; AID 1347075; Potency, µM (doses to about 46.1 µM), most hits filed as cytotoxic; hit rate 1.4% among 400,000; KB-3-1 viability, CellTiter-Glo ATP luminescence, 72 h; further: nearly all actives have a fitted effect of over 60% in size
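KB-3-1 parental drug-naive adenocarcinoma cells in DMEM/10% FBS, incubated 72 h at 37 C with pin-transferred compounds across a concentration series. Viability by CellTiter-Glo luminescence; concentration-response curves fitted after normalization.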
HT1080 IDH1KD tx – kills HT-1080 cells with IDH1 knockdown; HT-1080 IDH1 knockdown viability, ATP luminescence, 48 h; Potency, µM (titrated, usually from 46.1 µM), actives largely listed as cytotoxic; hit rate 2% among 360,000; AID 686971
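In this qHTS, HT-1080 cells depleted of IDH1 are exposed for 48 h at 37 °C to compound titrations. Toxicity is scored from CellTiter-Glo luminescence, with DMSO as full viability and medium alone as none.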
HT1080NT lethal – kills 2HG-producing HT-1080-NT fibrosarcoma cells. Potency, µM (doses to about 46.1 µM), actives largely listed as cytotoxic. hit rate 1.6% among 360,000. AID 686970. HT-1080-NT fibrosarcoma viability, CellTiter-Glo ATP luminescence, 48 h;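 further: NT is the 2HG producing partner of a matched IDH1 knockdown line; nearly all actives have a fitted effect of over 55% in size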
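HT-1080-NT; 750 cells/well; 5% FBS RPMI; 48 h compound, 37 degrees C; CellTiter-Glo luminescence; curve fitting and curve-class assignment.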
TDP1 cell noCPT – qHTS for Inhibitors of human tyrosyl-DNA phosphodiesterase 1 (TDP1): qHTS in cells in absence of CPT; Potency, µM (titrated, usually from 46.2 µM), hits mostly inhibitors; AID 686978, 2013; DT40 Tdp1-/- hTDP1 cells, no CPT, ATP luminescence, 48 h; hit rate 15% among 420,000; further: nearly all actives have a fitted effect of over 55% in size
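Growth of hTDP1-complemented DT40 Tdp1-knockout cells is measured by ATP luminescence after at least 48 hr compound exposure at 37 °C, with DMSO substituting for the 20 nM CPT used in the parallel screen.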
KB-V1 MDR tox – KB-V1 MDR subline cytotoxicity; KB-V1 MDR cells viability, CellTiter-Glo, 72 h; Potency, µM (series often up to 46.1 µM), actives largely listed as cytotoxic; hit rate 3.4% among 400,000; further: nearly all actives have a fitted effect of over 60% in size
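qHTS viability screen in drug-selected KB-V1 MDR cells: 72 h compound treatment at 37 degrees C, ATP luminescence end point.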
Hits are given with their value; 0 = inactive; ? = inconclusive; - = no result given; [ ] = another dose, or the depositor's remark. The call rests on the fitted dose curve; in most records, active means well fitted curve in the direction sought with a large enough effect; inconclusive means small, poorly fitted or top-dose-only effect, or another doubt; inactive means no such curve, though single readings can be large; an effect the other way counts as inactive or inconclusive.

SMILES	DT40 TDP1 CPT	KB-3-1 tox	HT1080 IDH1KD tx	HT1080NT lethal	TDP1 cell noCPT	KB-V1 MDR tox
COC(=O)Cc1[nH]n(-c2ccccc2)c(=O)c1C=Nc1ccc(C)cc1	0	0	0	0	0	0
Cc1ccc(-c2nnc(-c3ccc(NC(=O)Cc4cccs4)cc3)o2)cc1	15µM	0	?	?	18µM	?
CCc1ccc(CNC(=O)c2sc3ncccc3c2-n2c(C)ccc2C)cc1	15µM	?	-	-	21µM	0
CCOC(=O)c1cc2c(=O)n3ccccc3nc2n(CC2CCCO2)c1=NC(=O)c1ccc(OC)cc1OC (configuration not stated)	?	0	-	-	16µM	0
CCOC(=O)[C@H]1[C@H]2COc3cc(OC)ccc3[C@@H]2N2C(=O)c3cc(F)ccc3NC(=O)[C@@]12C	?	0	0	0	?	0
COc1ccc(Nc2nc(-c3cccs3)cs2)cc1	21µM	0	0	0	23µM	0
FC(F)(F)c1cccc(NC(=S)NNC(=S)NCc2ccccc2)c1	?	0	0	?	25.9µM	?
CC(C)CNC(=O)CSc1n[nH]c(=O)n1CCc1ccccc1	0	0	0	0	0	0
CCCC1NC(=O)c2cccnc2-n2c1nc1ccc(Cl)cc1c2=O (configuration not stated)	0	0	0	0	0	0
CC(O)(c1cccc(F)c1)c1nc(-c2cc3ccccc3o2)cs1 (configuration not stated)	?	0	?	?	23.1µM	0
O=S(=O)(c1ccc2nc(-c3ccccc3)[nH]c2c1)N1CCN(c2ccc(Cl)cc2)CC1	?	0	?	0	?	?
C=CCn1c(COc2ccc(F)cc2)nnc1SCC(=O)NC1CCS(=O)(=O)C1 (configuration not stated)	0	0	0	0	0	0
COc1cccc(-n2cc(C(=O)NCCCOC(C)C)c3ccccc3c2=O)c1	0	0	0	0	0	0
OC1CCN(c2c3c(nc4cc(-c5cccc(F)c5)nn24)CCCC3)CC1	16µM	0	0	0	21µM	0
Cn1c(SCC(=O)N2c3ccccc3Sc3ccc(Cl)cc32)nnc1-c1ccco1	21µM	0	0	0	?	23µM
O=C1CC(C(F)(F)C(F)(F)C(F)(F)F)=Nc2ccccc2N1	0	?	0	0	0	0
COc1ccc(/C=C2\COc3ccccc3C2=O)cc1OC	14.6µM	?	18.4µM	11.6µM	20.6µM	0
CCOC(=O)C1CCN(C(=O)c2ccc3c(c2)sc2nc(-c4ccc(OC)cc4)cn23)CC1	23µM	-	-	-	23µM	-
COc1cc(C(=O)Nc2cccc(-c3nnc(-c4ccco4)o3)c2)ccc1OC(C)=O	13µM	0	0	0	16µM	21µM
CCOC(=O)c1c(C)oc2ccc(O)c(CN3CCCCC3)c12	?	0	0	?	0	0
Cc1ccc(NC(=O)C2CCN(C(=O)c3cnn(-c4ccccc4)c3-n3cccc3)CC2)cc1C	18µM	0	-	-	?	0
CCOc1ccc(NC(=O)C2CCN(S(=O)(=O)c3c(C)noc3/C=C/c3ccco3)CC2)cc1	0	-	-	-	?	-
Cc1ccc(C)c(N2CCN(CCCNC(=O)Cn3ncc4c([nH]c5ccccc54)c3=O)CC2)c1	15µM	0	-	-	21µM	?
Cc1c(C(=O)NC2CCC(C)CC2)oc2ccccc12 (configuration not stated)	0	0	0	0	0	0
Cc1ccccc1OCC(O)Cn1c(=N)n(CCN2CCOCC2)c2ccccc21 (configuration not stated)	?	0	0	0	?	0
SMILES	DT40 TDP1 CPT	KB-3-1 tox	HT1080 IDH1KD tx	HT1080NT lethal	TDP1 cell noCPT	KB-V1 MDR tox
O=C(NCc1ccc(F)cc1)C1CCCN1S(=O)(=O)c1ccccc1C(F)(F)F (configuration not stated)	13µM	0	0	0	?	0
CC1(c2nnnn2-c2ccc3c(c2)OCCO3)CCC(=O)N1CCc1ccccc1F (configuration not stated)	?	0	0	0	?	?
CCOC(=O)C1(Cc2ccccc2C)CCCN(Cc2ccc(NC(C)=O)cc2)C1 (configuration not stated)	0	0	0	0	?	0
CCN(CC)C(=O)CSc1nc(O)c(Cc2ccccc2)c(=O)n1-c1ccccc1	0	0	0	0	?	?
Cc1ccc(-n2cccn2)c(CN2CCCC(C(=O)c3sccc3C)C2)c1 (configuration not stated)	23µM	?	?	?	23µM	?
CC(=O)[C@H]1CCC2C3CC=C4C[C@@H](O)CC[C@]4(C)C3CC[C@@]21C (some centres not stated)	18µM	0	0	0	?	?
Cc1nc([N+](=O)[O-])c(C(=O)OCc2ccc(C#N)cc2)n1C	0	0	0	0	0	0
CCOC(=O)C1CCCN(C(=O)C2c3ccccc3Oc3ccccc32)C1 (configuration not stated)	0	0	0	0	?	12µM
CCOC(=O)c1c(C)n(-c2ccc(C)cc2)c2ccc(OCC(O)CNCC3CCCO3)cc12 (configuration not stated)	16µM	?	0	?	18µM	?
COc1ccc(-c2c(C)nn3c4c(cnc23)C(=O)CC(c2ccc(C)cc2)C4)cc1 (configuration not stated)	0	0	-	-	0	0
O=C(Oc1ccc(N(C(=O)c2ccncc2)S(=O)(=O)c2cccs2)cc1)c1ccncc1	0	0	0	0	?	0
Cc1nc2ccccc2n1CCOc1ccc(F)cc1	?	0	0	0	18µM	?
CC(C)CCn1c(=O)[nH]c2ccccc21	0	0	0	0	0	0
O=C(CN1C2CCCC1CC(NC(=O)C1CCCCC1)C2)NCc1ccc(F)cc1 (configuration not stated)	?	0	0	0	16µM	?
CCOC(=O)C1(C)CCCN(C(=O)c2ccc(OC)cc2)C1 (configuration not stated)	0	0	0	0	0	0
CCOc1cc(/C=C2\COc3ccccc3C2=O)cc(Br)c1OCC(=O)N(C)C	3.66µM	?	13µM	18.4µM	4.61µM	?
Cn1ccc2c(OCC(=O)Nc3ccc(OC(F)(F)F)cc3)cccc2c1=O	11.6µM	-	-	-	7.31µM	-
